From PubChem
Hits are enriched below; roughly 3.8% of the tested compounds scored in any of these assays.
KCNH2 WT inh: inhibitors of human wildtype KCNH2 potassium channel. Q12809. U2OS, BacMam KCNH2, thallium flux FluxOr; active compounds read low. 340,000 tested, 0.37% active. activity change, % at 1.84 µM. AID 720551;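 active means maximum activity change below -70%; inconclusive means maximum activity change between -70% and -50%; inactive means maximum activity change above -50%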; further: on the % scale 0 is the no-effect control and ±100 the full control effect
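U2OS cells were transduced with wild-type KCNH2 virus (2.03 x 10^8 / mL) for 4 h at room temperature, then cultured overnight at 37 C. Thallium flux was read with FluxOr dye. Rate constants were normalized to DMSO controls.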
VDR inh: vitamin D3 receptor (human) inhibition; 400,000 tested, 0.93% active; P11473; Potency, µM, for the others: max response, negative = inhibition, most hits filed as inhibitors; VDR-SRC2-3 peptide fluorescence polarization, 2 h; further: potency means the concentration at half of the fitted maximal effect; on the % scale 0 is the no-effect control and ±100 the full control effect
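Inhibition of the VDR/SRC2-3 peptide interaction is quantified by fluorescence polarization. Compounds (23 nl, pintool) incubate with the reagents for 2 hours at ambient room temperature.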
KCNH2 3.1 block: blocks the human KCNH2 3.1 channel isoform | U2OS KCNH2 3.1, thallium flux FluxOr; active compounds read low | 340,000 tested, 0.95% active | activity change, % (tested at about 1.8 µM);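 active means maximum activity change below -70%; inconclusive means maximum activity change from -70% to -50%; inactive means maximum activity change above -50%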;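 further: thallium influx rate constant from kinetic fluorescence after stimulation buffer; on the % scale 0 is the no-effect control and ±100 the full control effect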
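Normalized rate constant (relative to positive and negative DMSO controls) derived from a 2 min kinetic fluorescence read after stimulation; U2OS cells expressing the 3.1 isoform via virus at 1.77 x 10^8 /mL.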
CBFb RUNX1 block: CBF-beta/RUNX1 interaction disruption; Q01196+Q13951; AlphaScreen CBFb-His/RUNX1-biotin binding, biochemical; Potency, µM (titrated, usually from 59.8 µM), for the others: top-dose activity, negative = inhibition, usual class: inhibitors; 230,000 tested, under 10 active; further: % of control where 0% means no effect
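Compounds were screened at multiple concentrations against a preformed CBF-beta(His)/RUNX1(biotin) complex (30 nM of each) for 15 min at room temperature, followed by 90 min with nickel and streptavidin beads and AlphaScreen reading.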
PLK1 PBD block: inhibitors of human PLK1 polo-box domain binding; P53350; 360,000 tested, 2.8% active; Potency, µM, inactives show max response, negative = inhibition, usual class: inhibitors; Plk1 PBD binding of FITC phosphopeptide, fluorescence polarization; further: potency means the concentration at half of the fitted maximal effect; series mostly up to about 57 µM; on the % scale 0 is the no-effect control and ±100 the full control effect; nearly all actives have a fitted effect of over 65% in size
Target sequence (P53350 whole entry, looked up, the tested form may be a part): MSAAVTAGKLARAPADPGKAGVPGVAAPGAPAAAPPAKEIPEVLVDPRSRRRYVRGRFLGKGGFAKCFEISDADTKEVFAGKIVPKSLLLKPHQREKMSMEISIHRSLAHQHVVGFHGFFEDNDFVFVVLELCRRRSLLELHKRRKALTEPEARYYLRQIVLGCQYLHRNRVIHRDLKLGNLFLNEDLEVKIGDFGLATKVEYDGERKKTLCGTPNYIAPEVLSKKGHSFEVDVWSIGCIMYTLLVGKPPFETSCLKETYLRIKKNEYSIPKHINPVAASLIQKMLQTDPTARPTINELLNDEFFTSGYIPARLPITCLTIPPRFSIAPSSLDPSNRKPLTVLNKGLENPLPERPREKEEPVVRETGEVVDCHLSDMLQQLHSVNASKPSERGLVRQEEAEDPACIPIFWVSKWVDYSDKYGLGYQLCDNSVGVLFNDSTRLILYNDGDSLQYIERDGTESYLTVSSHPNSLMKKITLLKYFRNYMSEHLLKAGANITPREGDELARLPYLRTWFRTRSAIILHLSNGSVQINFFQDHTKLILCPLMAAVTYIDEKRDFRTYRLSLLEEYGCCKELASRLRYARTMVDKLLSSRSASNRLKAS
MBNL1 CUG block: MBNL1-poly(CUG) RNA binding inhibition | Q9NR56 | TR-FRET MBNL1-His/biotin-(CUG)12 binding, 665/545 ratio | Potency, µM (series often up to 57.5 µM), for inactives: at the top dose activity change, negative = inhibition, usual class: inhibitors | 280,000 tested, 0.036% active; active means well fitted inhibition curve with a large enough effect in the signal ratio, with a control signal flat, not every such curve was filed as active; inconclusive means small, poorly fitted or top-dose-only effect, or effect the other way, or a change in a side signal; inactive means no such curve, though single readings can be large or run the other way; the % refers to the signal ratio; further: potency means the concentration at half of the fitted maximal effect; on the % scale 0 is the no-effect control and ±100 the full control effect
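MBNL1-His + Biotin-(CUG)12, cpd titration 92 nM–58 uM; Tb anti-His Ab 0.055 ng/ul, SA-XL665 5 nM (final); 60 min RT; ratiometric 665/545 nm, Ex 340 nm; normalized to buffer and full-complex controls.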
* marks the source's active call; other numbers are inactive results; ? = inconclusive; / = no result given; ! = a repeat was not active; [ ] = remark or other dose. Unless noted, the call rests on the fitted dose curve; in most records, active means well fitted curve in the direction sought with a large enough effect; inconclusive means small, poorly fitted or top-dose-only effect, or another doubt; inactive means no such curve, though single readings can be large; an effect the other way counts as inactive or inconclusive.

SMILES	KCNH2 WT inh	VDR inh	KCNH2 3.1 block	CBFb RUNX1 block	PLK1 PBD block	MBNL1 CUG block
COc1ccc(-c2nc(SCC(=O)NCCCc3ccccc3)n[nH]2)cc1	/	13%	/	/	/	/
Fc1ccc(N2CCN(C(c3cccs3)c3nnnn3CCc3ccccc3)CC2)cc1 (centres undefined)	20	-5%	-26	-9%	24µM*	2%
COc1ccc(CN(C(=O)CSc2nnc(-c3ccc(F)cc3)o2)c2ccc(F)cc2)cc1	17	1%	0	19%	-3%	0%
COc1cc(NC(=S)NCCN2CCOCC2)cc(OC)c1OC	9	-20%	6	9%	-24%	-2%
CN(Cc1ccco1)c1ncnc2ccc(-c3ccoc3)cc12	/	50µM*!	/	/	/	/
CCC(C(=O)O)C1OC(C(C)C(O)C(C)C(=O)C(CC)C2OC3(C=CC(O)C4(CCC(C)(C5CCC(O)(CC)C(C)O5)O4)O3)C(C)CC2C)C(C)CC1C (centres undefined)	/	1%	/	/	/	/
O=C(Oc1ccc(Br)cc1C(=S)N1CCOCC1)c1ccc(F)cc1	-3	79µM*	7	/	12µM*	4%
O=C(OCC(=O)N1N=C(c2ccc(Cl)cc2)CC1c1ccco1)c1ccco1 (centres undefined)	-16	-12%	1	-25%	2%	-3%
Cc1nn2c(=O)cc(COC(=O)c3ccccc3NC(=O)C(C)C)nc2s1	/	-2%	/	/	/	/
Cc1cc(NC(=O)CN2CCC(n3nnc4cc(C(F)(F)F)ccc43)CC2)no1	12	-9%	-24	13%	-6%	4%
Cc1cc(OCC(O)CN2CCc3ccccc3C2)ccc1Cl (centres undefined)	10	-8%	-80*	/	-12%	-12%
CC1CCN(CCCNC(=O)c2ccc3c(=O)n(Cc4ccc(Cl)cc4)c(=S)[nH]c3c2)CC1	8	-26%	-20	-9%	-4%	5%
O=C(Cc1ccc(Cl)cc1)NNC(=O)c1cnccn1	3	-18%	-3	-18%	30µM*	-31%
O=S(=O)(Nc1nc2ccc(S(=O)(=O)N3CCCC3)cc2s1)c1ccc(F)cc1	1	-6%	3	-5%	17µM*	15%
S=c1[nH]nc(Nc2ccccc2Cl)s1	9	-11%	8	2%	19µM*	-15%
CCOC(=O)C1C(=O)NC(SC)=C(C#N)C1c1ccccc1F (centres undefined)	-1	-14%	3	5%	-16%	5%
Cc1noc(C)c1C(c1ccccc1)S(=O)(=O)c1ccccc1 (centres undefined)	-140*	-11%	-18	0%	0%	7%
C=C(C)c1cccc(C(C)(C)NC(=O)N2CCN(C(=O)OCC)CC2)c1	-1	/	-71*	/	1%	/
CCN(CC)c1ccc(NC(=O)c2cnc3c(-c4ccccc4)c(C)nn3c2C)c(C)c1	/	0%	/	/	/	/
Cc1c(NC(=O)C(C)OC(=O)COc2ccccc2)c(=O)n(-c2ccccc2)n1C (centres undefined)	-3	-2%	20	-8%	-9%	/
O=C(Nc1ccc(N=Nc2ccccc2)cc1)c1ccccc1Cl	-3	1%	-98*	-16%	-1%	1%
Cc1ccc(NC(=O)CSc2nnc(-c3ccco3)c(-c3ccco3)n2)cc1	-9	?	-13	/	27µM*	?
COC(=O)c1ccc(COC(=O)CNS(=O)(=O)c2ccccc2)cc1	-11	12%	-18	1%	4%	-2%
CCOCC(=O)Nc1nnc(C2CCCCC2)s1	-5	?	8	1%	27µM*	?
O=C(CCNC(=O)C1CCN(S(=O)(=O)c2ccc(F)cc2)CC1)NCc1ccc(Cl)cc1	-22	6%	-113*	/	-9%	-4%
SMILES	KCNH2 WT inh	VDR inh	KCNH2 3.1 block	CBFb RUNX1 block	PLK1 PBD block	MBNL1 CUG block
CNC(=O)C(=O)Nc1nc(C23CC4CC(CC(C4)C2)C3)cs1	5	8%	-2	0%	30µM*	-13%
COCc1nnc(NC(=O)CCCOc2ccccc2)s1	-3	7%	4	9%	-2%	-3%
CC(C)C1N(C(=O)N(C)C)CCN1S(=O)(=O)c1ccccc1 (centres undefined)	10	4%	-141*	/	-1%	1%
COC(=O)CSc1nc(N2CCOCC2)c2c(c1C#N)CCCC2	15	-3%	9	11%	-1%	-11%
COCCCn1c(=N)c(C(=O)NC2CCCC2)cc2c(=O)n3ccccc3nc21	/	1%	/	/	/	/
CCOc1ccccc1NC(=O)Cn1c(=O)n(Cc2ccco2)c(=O)c2ccc(C(=O)NC3CCCC3)cc21	/	4%	/	/	/	/
Nc1sc2c(c1C(=O)NC1CCS(=O)(=O)C1)CCC2 (centres undefined)	7	-7%	3	2%	17µM*	13%
COCCNC(=O)C1Cc2cc(S(=O)(=O)N3CCCC3)ccc2N1C(C)=O (centres undefined)	-21	-9%	-21	/	-14%	-1%
O=C(NCCCn1ccnc1)c1cn(-c2ccccc2)nc1-c1ccc(F)cc1	34	-2%	-11	-2%	-12%	6%
CC(C)(C)NC(=O)Nc1ccc(Cn2cc(C(F)(F)F)ccc2=O)cc1	-1	-29%	-1	-17%	24µM*	-2%
CCOC(=O)c1c(NC(=O)c2ccncc2)sc(C)c1C	/	3%	33	3%	?	0%
Cc1nc2ccn(Cc3ccco3)c(=O)c2cc1C(=O)Nc1ccc(F)cc1	/	-8%	/	/	/	/
COc1ccccc1NC(=O)CSc1ncc(CO)n1Cc1ccc(F)cc1	-5	?	7	/	9.5µM*	3%
CS(=O)(=O)c1ccc2nc(NC(=O)C3CC(=O)N(c4ccccc4)C3)sc2c1 (centres undefined)	-13	?	-24	/	30µM*	-3%
Cc1noc(C)c1COc1ccccc1C(=O)NNC(=O)c1ccccc1	-2	-16%	9	/	-5%	/
O=C(CCCc1nc2ccccc2s1)Nc1ccccc1	1	5%	7	6%	5%	0%
COc1ccccc1N(O)C1CC(=O)N(c2ccc(Br)cc2)C1=O (centres undefined)	-11	50µM*	-6	-6%	3µM*	7%
Cc1cc(C(=O)OCC(=O)Nc2cccc(S(=O)(=O)N3CCOCC3)c2)c(C)o1	2	-18%	3	-6%	27µM*	1%
COC(=O)C1=C(C)N(c2cc(C)cc(C)c2)/C(=C/c2ccc(O)cc2)C1=O	10	50µM*	-7	2%	-14%	3%
COc1ccc2nc(N3CCCC3)c(C#N)cc2c1	2	-21%	13	?	17µM*	77%
Cc1ccc(NC(=O)NCCc2c(C)nn(C)c2C)c(Cl)c1	/	9%	/	/	/	/
COc1ccc(CCn2c(-c3ccc(C(C)(C)C)cc3)n[nH]c2=S)cc1OC	3	-1%	15	0%	38µM*	-2%
O=C(NCc1ccc(F)cc1)c1ccc(Nc2nc3ccccc3n3nnnc23)cc1	/	2%	/	/	/	/
CCOc1ccc(NC(=O)Cc2ccc(NC(=O)N3CCCCc4ccccc43)cc2)cc1	/	2%	/	/	/	/
